Out of some 39,000 compounds screened, about 3,300 (8.5%) were called active. For the sample, actives were picked, then their nearest neighbours and some compounds at random.
Each compound was assayed on HepG2 (assay: cytotoxicity call (relative viability < 0.9)). Conditions: 10 µM.
With `C[C@H]1CN([C@@H](C)CO)C(=O)Cc2cc(NC(=O)Nc3ccc4c(c3)OCO4)ccc2O[C@@H]1CN(C)Cc1ccc(C(=O)Nc2ccccc2N)cc1` the cytotoxicity call was “inactive”. For `C[C@@H]1CCCCO[C@H](CN(C)C(=O)Nc2ccc(C(F)(F)F)cc2)[C@@H](C)CN([C@@H](C)CO)C(=O)c2cc(NC(=O)Nc3cccc4ccccc34)ccc2O1`, the cytotoxicity call was “inactive”. For `C[C@@H]1CN([C@H](C)CO)C(=O)Cc2cc(NC(=O)Cc3cn(C)c4ccccc34)ccc2O[C@@H]1CN(C)C(=O)Nc1cccc2ccccc12`, the cytotoxicity call was “inactive”. In the case of `C#CC1(O)CCC2C3CCC4=C(CCC(=O)C4)C3CCC21C` (stereo not drawn), the cytotoxicity call is reported as “inactive”. In the case of `C[C@@H]1CN([C@H](C)CO)C(=O)c2cccc(NS(=O)(=O)c3cn(C)cn3)c2O[C@H]1CN(C)Cc1ccc2c(c1)OCO2`, the cytotoxicity call is reported as “inactive”. In the case of `O=C(C[C@@H]1CC[C@@H]2[C@H](COC[C@H](O)CN2CC2CCOCC2)O1)N1CCOCC1`, the cytotoxicity call is reported as “inactive”. With `Cc1ccc(S(=O)(=O)N(C)C[C@@H]2OCCCC[C@H](C)Oc3ccc(NC(=O)NC4CCCCC4)cc3C(=O)N([C@@H](C)CO)C[C@H]2C)cc1` the cytotoxicity call was “active”. In the case of `COc1ccc2cc1/C=C\NC(=O)[C@H](Cc1ccccc1)NC(=O)[C@@H]1[C@H](CCN1C(=O)[C@@H](NC(=O)[C@@H](C)N(C)C)C(C)C)O2`, the cytotoxicity call is reported as “inactive”. For `Cc1ccccc1C(OCCN(C)C)c1ccccc1.O=C(O)CC(O)(CC(=O)O)C(=O)O` (stereo not drawn), the cytotoxicity call was “inactive”. With `C=CC[C@@H](CC(=O)N(CCO)Cc1ccccc1)C(=O)N[C@@H](COC(=O)[C@@H](CC=C)Cc1ccc(F)cc1)Cc1c[nH]c2ccccc12` the cytotoxicity call was “inactive”. With `CC(C)NC(=O)N(C)C[C@H]1OCCCC[C@@H](C)Oc2ccc(NC(=O)Nc3ccc(C(F)(F)F)cc3)cc2C(=O)N([C@@H](C)CO)C[C@H]1C` the cytotoxicity call was “inactive”. `O=C(N[C@@H]1C=C[C@@H](CC(=O)N2CCOCC2)O[C@@H]1CO)c1ccccn1` was tested, and the cytotoxicity call was “inactive”. In the case of `CO[C@H]1CN(C)C(=O)c2cc(NC(=O)C3CC3)ccc2OC[C@H](C)N(C(=O)Cc2ccccn2)C[C@H]1C`, the cytotoxicity call is reported as “inactive”. In the case of `COc1ccc(S(=O)(=O)Nc2ccc3c(c2)C(=O)N([C@@H](C)CO)C[C@@H](C)[C@@H](CN(C)C(=O)Nc2cccc4ccccc24)O3)cc1`, the cytotoxicity call is reported as “inactive”. With `C[C@H]1CN([C@@H](C)CO)C(=O)c2cc(C#Cc3ccc(F)cc3)cnc2O[C@H]1CN(C)CC1CCOCC1` the cytotoxicity call was “inactive”. In the case of `Cc1ccc(S(=O)(=O)N(C)C[C@H]2OCCCC[C@H](C)Oc3ccc(NC(=O)Cc4ccccc4)cc3C(=O)N([C@H](C)CO)C[C@H]2C)cc1`, the cytotoxicity call is reported as “inactive”. `CN(C)CC(=O)N[C@H]1CC[C@@H](CCn2cc(CN(C)C)nn2)O[C@H]1CO` was tested, and the cytotoxicity call was “inactive”. For `Cc1ccc(S(=O)(=O)N(C)C[C@@H]2Oc3ccc(NC(=O)CCN4CCOCC4)cc3CC(=O)N([C@H](C)CO)C[C@@H]2C)cc1`, the cytotoxicity call was “inactive”.

Reference: the antibiotic and cytotoxicity screens of Wong et al. (2023)
